A3G deaminase = blocks human APOBEC3G single-stranded DNA deamination | inhibition, % at 20 µM | 0.28% of 330,000 active | Q9HC16 | recombinant A3G, ssDNA deamination FAM/TAMRA fluorescence;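 active = inhibition of at least 40% at 20 µM, with no more than 30% in the related APOBEC3A deaminase screen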;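 note: plate controls were DMSO wells with A3G for no effect and wells lacking A3G enzyme for full effect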
Target sequence (Q9HC16 whole entry, looked up): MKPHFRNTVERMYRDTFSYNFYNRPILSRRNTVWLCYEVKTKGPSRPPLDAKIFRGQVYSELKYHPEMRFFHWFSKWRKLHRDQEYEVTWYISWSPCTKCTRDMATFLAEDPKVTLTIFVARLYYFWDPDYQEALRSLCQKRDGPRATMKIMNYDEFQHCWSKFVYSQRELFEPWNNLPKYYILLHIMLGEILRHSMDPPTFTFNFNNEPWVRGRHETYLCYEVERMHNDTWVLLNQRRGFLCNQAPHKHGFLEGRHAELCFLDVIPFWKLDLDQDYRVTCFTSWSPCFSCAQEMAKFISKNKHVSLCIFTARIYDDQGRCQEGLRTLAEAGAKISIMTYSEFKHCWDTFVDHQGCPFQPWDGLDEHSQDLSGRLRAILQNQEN
A3A deaminase = inhibitors of human APOBEC3A DNA deaminase. inhibition, % at 20 µM. recombinant A3A, FAM/TAMRA ssDNA deamination fluorescence. P31941. 0.41% of 330,000 active. AID 493011;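 active = at least 40% inhibition at 20 µM here, with at most 30% in a related deaminase screen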;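 note: plate controls were A3A with DMSO for no effect and wells lacking A3A enzyme for full effect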
Target sequence (P31941 whole entry, looked up): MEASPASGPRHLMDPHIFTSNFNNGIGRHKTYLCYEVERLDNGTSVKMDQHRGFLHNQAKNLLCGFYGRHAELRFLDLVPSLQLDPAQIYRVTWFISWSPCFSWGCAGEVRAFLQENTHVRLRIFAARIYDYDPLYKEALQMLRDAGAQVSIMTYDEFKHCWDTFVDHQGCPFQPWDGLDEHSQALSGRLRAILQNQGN
GRK2 inh = inhibitors of human GRK2 displacing RNA aptamer; P25098; inhibition of aptamer binding, % at 10 µM; 0.59% of 330,000 active; bead flow cytometry, FAM-aptamer displacement from GRK2;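 active = inhibition of aptamer binding above 40%, roughly 3 SD of noise, on plates passing a quality check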;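 note: median bead fluorescence of bound FAM aptamer so fluorescent compounds give negative values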
VLA-4 inh = inhibition in a human VLA-4 binding assay; P13612; VLA-4 expressing cells, ligand binding flow cytometry; inhibition, % (about 7 µM as worked out from the volumes in the protocol); 0.2% of 330,000 active; AID 2557; in the data active = inhibition above about 50%
Active calls of the source: *; . = no result given. Shown are actives, neighbours in structure and some others; about 1.4% of the full set was active somewhere.

SMILES | A3G deaminase | A3A deaminase | GRK2 inh | VLA-4 inh
CCOc1c(OC(C)=O)ccc(/C=C2\N=C(SCC)SC2=O)c1[N+](=O)[O-] | -2 | -1 | 100* | 11
Cc1cc(C)cc(N2C(=O)CC(Sc3ncn[nH]3)C2=O)c1 (stereo not drawn) | 41* | -2 | 3 | 5
COc1cc(OC)cc(C(=O)NCCOc2ccccc2)c1 | 0 | 0 | 9 | 0
Cc1nn(-c2ccccc2)c(N2CCCC2)c1/C=N/NC(=O)c1cc2ccccc2cc1O | -4 | -3 | 66* | 18
Cc1nc2cc(C(=O)OCC(=O)NC34CC5CC(CC(C5)C3)C4)ccc2n1-c1ccccc1 | 17 | 10 | 41* | 1
CN1CCN(c2ccc(S(=O)(=O)N3CCCCC3)cc2NC(=O)/C=C/c2ccc(OC(F)F)cc2)CC1 | -1 | 29 | 0 | 0
O=C(CNC(=O)/C=C/c1ccco1)N=Nc1c(O)[nH]c2ccccc12 | 58 | 36 | 50* | 2
O=C(c1nc2ccccn2c1CNCC1OCCc2ccccc21)N1CCOCC1 (stereo not drawn) | -5 | -3 | 3 | 0
C/C(=N\NC(=O)c1cc(O)cc(O)c1)c1ccc(NC(=O)Cc2ccccc2)cc1 | 77 | 95 | 52* | 0
COc1cccc2c1NC(C(=O)O)C1CC=CC21 (stereo not drawn) | 92 | 96 | 100* | -9
N#C/C(=C\c1ccc(-c2ccccc2[N+](=O)[O-])o1)C(=O)Nc1nc(-c2cccs2)cs1 | -3 | 3 | 56* | 5
Cc1ccc2c(c1)C1C=CCC1C(C(=O)O)N2 (stereo not drawn) | . | . | 68* | -26
CCN(C(=O)COC(=O)/C=C/c1ccco1)C1CCCCC1 | 5 | 32 | 49* | 7
COc1nc(C)ccc1-c1noc(-c2ccccn2)n1 | -4 | -1 | 3 | 10
Cc1ccc(CNc2ccccc2C(=O)O)s1 | -10 | -7 | 0 | 3
O=C(O)CCCCN1C(=O)/C(=C\c2ccc(OCc3ccccc3)c(OCc3ccccc3)c2)SC1=S | -10 | -7 | 100* | 1
COc1nc(Nc2ccc(-c3nc4ccccc4o3)cc2)nc(N2CCOCC2)n1 | 1 | 1 | 0 | -2
COc1ccc(CCN2C(=O)C(Oc3ccccc3C)C2c2ccc3c(c2)OCO3)cc1OC (stereo not drawn) | -6 | 1 | 0 | 3
Cc1ccccc1NC(=O)C(=O)NC(C)CCc1ccccc1 (stereo not drawn) | -7 | 0 | 0 | 17
O=c1cc(-c2ccc([N+](=O)[O-])cc2)nc2cc(-c3ccc(Cl)cc3)[nH]n12 | . | . | 58* | -3
Cc1ccc(/C=C/C(=O)Nc2nnc(SCc3ccc(C#N)cc3)s2)o1 | -9 | -5 | 100* | -10
COCCN1C(=O)N[C@H](c2cccc(C(F)(F)F)c2)C(C(=O)OC)=C1C | -7 | 5 | . | .
Cc1ccccc1C(=O)N1CCN(c2ccccn2)CC1 | -9 | -4 | 45* | -10
COc1ccc(OC(=O)c2cc3cc(Cl)ccc3oc2=O)cc1 | -7 | -5 | 0 | 5
COCCOC(=O)c1c(NC(=O)COC(=O)Cc2cccc(OC)c2)sc(C(N)=O)c1C | -7 | -1 | 83* | 7
SMILES | A3G deaminase | A3A deaminase | GRK2 inh | VLA-4 inh
CC(C)(C)C1CCC(=NNC(=S)NCc2ccccc2)CC1 (stereo not drawn) | 0 | 3 | 2 | 40
C/C(=C\C(=O)OCC(=O)NCc1ccccc1)C(=O)OCC(=O)NCc1ccccc1 | 0 | -1 | 80* | 22
COc1cc(C(=O)NNC(=O)/C=C/c2ccco2)cc(OC)c1OC | 7 | 10 | 42* | -2
CCn1c(N2CCN(CC(=O)c3c(C)n(C)c4ccc(OC)cc34)CC2)nc2c1c(=O)[nH]c(=O)n2C | 5 | 2 | 0 | -1
COc1ccc(CN2CCN(CC(O)Cn3c4ccccc4c4ccccc43)CC2)cc1 (stereo not drawn) | -1 | 0 | 0 | -2
Cc1ccccc1-n1c(-c2ccc(Br)o2)n[nH]c1=S | 27 | -1 | 0 | 7
COC(=O)c1c(NC(=O)Cc2ccccc2)sc(C)c1C | 2 | 0 | 0 | 0
Oc1ccccc1-c1n[nH]c(=S)n1Cc1ccco1 | 41* | -2 | 1 | -4
CC(C)Cn1c(-c2nn(C)cc2Cl)n[nH]c1=S | 26 | -9 | 0 | 5
COc1cccc2cc(S(=O)(=O)c3ccccc3)c(=Nc3ccc4c(c3)OCCO4)oc12 | -2 | 0 | 0 | 11
Cc1cc(NC(=O)Cn2c(=O)oc3ccc(Cl)cc32)no1 | -8 | -4 | 0 | 7
O=C(CNc1ccccc1)N/N=C/c1ccc([N+](=O)[O-])cc1 | -3 | -1 | 0 | 62*
CCOC(=O)c1c(NC(=O)C2C3C=CC(C3)C2(C)C(=O)O)sc2c1CCCC2 (stereo not drawn) | 6 | 13 | 64* | 5
COc1cc2sc(C)nc2c2ccccc12 | 6 | 36 | 0 | 5
CC(=O)N1CC[n+]2c(-c3ccc(Cl)cc3Cl)csc21 | -6 | -2 | 52* | 5
COc1cc(/C(C)=N/NC(=O)c2cccc(S(=O)(=O)N3CCCC3)c2)cc(OC)c1OC | 2 | 5 | 50* | -8
COCCNc1oc(-c2ccco2)nc1S(=O)(=O)c1ccccc1 | -10 | -1 | 0 | -1
Cn1ncc2c(NCc3ccccc3)ncnc21 | -6 | -5 | 1 | 2
COc1ccc2sc(-c3ccccc3OC)c(-c3ccc(OC)nc3)c2c1 | -4 | -1 | 0 | 11
N#CC1=C(N)SC(N)=C(C#N)C1Cc1ccccc1 | 48* | -5 | 4 | -81
O=C(O)C1Nc2c(cccc2C(F)(F)F)C2C=CCC12 (stereo not drawn) | . | . | 75* | -4
CCOc1ccc(NC(=O)Cn2c(=O)oc3ccccc32)cc1 | 0 | 2 | 2 | 0
O=C(NCc1cccnc1)/C(=C/c1ccc(-c2ccc(Cl)cc2)o1)S(=O)(=O)c1ccccc1 | -1 | 2 | 1 | 13
COc1ccc(OC)c(NC(=O)COC(=O)CN(C)S(=O)(=O)c2ccc(C)cc2)c1 | -6 | -4 | 100* | 7
Cc1ccc(S(=O)(=O)c2nc(S(C)(=O)=O)sc2N2CCCCCC2)cc1 | -5 | -4 | 0 | 6
Cc1cc2cc(CNC(=O)c3cc4ccccc4o3)ccc2n1C | 1 | 2 | 87* | -11
COc1cccc(CNC(=O)C2CCN(S(=O)(=O)c3ccc(Br)s3)CC2)c1 | -4 | -3 | 1 | 5
COc1ccc(C(=O)NC(=S)N2CC(C)OC(C)C2)cc1OC (stereo not drawn) | -11 | -2 | 56* | 29
Cc1nn(Cc2ccc(F)cc2)c2sc(C(=O)Nc3nccs3)cc12 | -2 | 3 | 2 | 0
O=c1[nH]nc(Cc2ccccc2)c2ccccc12 | -3 | 18 | 0 | 6

Compound activity as filed in PubChem.
